Test results taken from PubChem BioAssay (NCI).
About 83,000 compounds went through this panel and 20% of them were active in at least one assay; those are over-represented in the sample as a whole.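 Cell lines were cultured in 96-well plates, exposed to a single compound concentration, and assessed for percent growth 48 hours later.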 Unmarked numbers belong to inactive results. Activity calls are given as the source filed them. Rule for the calls: active = growth percent below 10; inactive = the rest.

Test system: HL-60(TB) leukemia
Assay: NCI-60 one-dose screen, 48 h (100 = growth as untreated, 0 = no growth, -100 = all killed)
Details: 10 µM unless noted

SMILES | growth
O=c1c2cccc3c(N4CCOCC4)ccc(c32)c2nc3ccccc3n12 | 80.2%
CC1(C)CC(=O)c2c(ccc(C(=O)C[C@H](N)CO)c2N)O1 | 44.8%
CCOC(=O)C1=C(C)c2ccc(OC)c(OC)c2C1 | 106%
Cc1cc(C(C#N)c2ccc(Cl)cc2)c(Cl)cc1NC(=O)c1cc(I)cc(I)c1O (centres undefined) | 17.4%
CCCCC[C@H]1C/C=C2/C(=O)C=C[C@@H]2C/C=C\CCCC(=O)O1 | 4.48% (active)
S=C(Cc1ccc(-c2ccccc2)cc1)N1CCOCC1 | 98.9%
CN1c2ccccc2S(=O)(=O)n2c(SCC(=O)Nc3nc4ccc(F)cc4s3)nnc21 | 105%
NS(=O)(=O)c1ccc(C(=O)N/N=C(\CS(=O)(=O)c2ccccc2)c2cc3cc(Br)ccc3o2)cc1 | 115%
CCN(CC)Cc1cccc(C(=O)OC)c1 | 83.2%
COc1ccc(-c2nc(/C=C3/C(=O)Nc4ccc(F)cc43)c3ccccn23)cc1 | 61.6%
O=C(CCc1nc2sc3c(c2c(=O)[nH]1)CCC3)NCc1cn(-c2ccccc2)nc1-c1ccccc1 | 98.7%
O=C1/C=C/[C@@H](O)[C@@H]2C[C@@H](O)C[C@H]2/C=C/CCC[C@H](CCc2ccc3ncccc3c2)O1 | -52.3% (active)
CCC(=O)Oc1ccc(/C(=C(\C)c2ccccc2)c2ccc(OCCN(CC)CC)cc2)cc1 | 45.1%
CCCCCCCCCOc1c(OC)cc(C2CC(=O)Nc3c2c(C)nn3-c2nc3ccccc3[nH]2)cc1OC (centres undefined) | 9.26% (active)
